Data taken from PubChem BioAssay AID1851 (National Center for Advancing Translational Sciences (NCATS), 2009).
Hit rate of the full screen: of about 16,000 compounds, about 4,000 (25%) were called active. Inconclusive results (about 26%) are left out. Calls follow the shape of the dose curve; as a rule, active = well fitted curve in the direction sought with a large enough effect; inconclusive = small, poorly fitted or top-dose-only effect, or effect the other way; inactive = no such curve, though single readings can be large or run the other way. These entries were drawn from the full list. Square brackets hold non-standard residues; d marks the D form. Peptide text beside a SMILES is read from it. * marks the point of attachment. ξ: configuration not given here. Cbz = O=C(OCc1ccccc1)*; PhAc = O=C(Cc1ccccc1)*; OBn = c1ccc(CO*)cc1; ξP = O=C(O)C1CCCN1

Biological target: Cytochrome P450 2C9 (Homo sapiens) (UniProt P11712)
Test: Cytochrome panel assay with activity outcomes
Details: recombinant CYP, pro-luciferin dealkylation, luminescence, p450-cyp2c9; series mostly up to 57.1 µM; activity, negative = inhibition: at the top concentration
% is scaled to controls: 0 for no effect and ±100 for the full control effect.

Sequence of Cytochrome P450 2C9 (Homo sapiens) (P11712 whole entry, looked up): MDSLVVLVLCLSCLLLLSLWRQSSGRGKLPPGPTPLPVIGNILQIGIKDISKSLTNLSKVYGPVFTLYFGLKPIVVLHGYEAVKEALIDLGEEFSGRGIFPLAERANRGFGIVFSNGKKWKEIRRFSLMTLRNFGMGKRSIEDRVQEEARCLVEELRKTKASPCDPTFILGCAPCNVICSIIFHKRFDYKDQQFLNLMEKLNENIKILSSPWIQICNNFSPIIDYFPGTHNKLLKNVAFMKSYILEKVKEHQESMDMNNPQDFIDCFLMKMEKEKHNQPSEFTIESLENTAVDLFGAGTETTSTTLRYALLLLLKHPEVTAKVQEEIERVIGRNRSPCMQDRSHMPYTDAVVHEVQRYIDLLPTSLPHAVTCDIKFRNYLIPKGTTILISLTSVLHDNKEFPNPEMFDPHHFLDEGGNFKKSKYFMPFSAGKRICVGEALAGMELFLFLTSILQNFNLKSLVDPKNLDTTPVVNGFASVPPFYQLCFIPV

| Compound | activity, negative = inhibition | AC50 |
| --- | --- | --- |
| N[C@H](Cn1ccc(=O)n(Cc2ccccc2C(=O)O)c1=O)C(=O)O | 4.53% (inactive) | – |
| O=C(CNC(=O)OCc1ccccc1)NCC(=O)N1CCCC1C(=O)OCc1ccccc1 (stereo not drawn) (Cbz-Gly-Gly-[ξP]-OBn) | -3.89% (inactive) | – |
| CN1CCN(c2ncc3nc(-c4ccc(Cl)cc4)c(=O)n(CCC#N)c3n2)CC1 | -0.813% (inactive) | – |
| COC(=O)c1cc(NC(=O)N2c3ccccc3Sc3ccccc32)cc(C(=O)OC)c1 | – | 3.55 µM (active) |
| CN1CCN(c2ccc([N+](=O)[O-])cc2NC(=O)c2ccccc2Cl)CC1 | -17% (inactive) | – |
| Cc1ccc(Oc2cc(N3CCOCC3)nc(-c3ccccc3)n2)cc1 | – | 17.8 µM (active) |
| O=C1[C@H]2O[C@@H]2[C@@H](O)[C@H]2[C@H]1CCn1c(=O)n(Cc3cc4c(cc3Cl)OCO4)c(=O)n12 | 3.99% [at 11.4 µM] (inactive) | – |
| CCOCC(=O)Nc1cc(C(=O)Nc2ccccc2)ccc1Cl | – | 5.62 µM (active) |
| Cc1cc(NC(=O)NC(=O)c2ccc(F)cc2F)n[nH]1 | 2.2% (inactive) | – |
| Cc1ccc(C(=O)N/C(=C\c2ccc([N+](=O)[O-])cc2)C(=O)NCCc2ccccc2)cc1 | -12.4% (inactive) | – |
| O=C1Nc2ccccc2C1=Nc1cccc2ncccc12 | 17.9% [at 11.4 µM] (inactive) | – |
| CC(C)(C)c1ccc(OCC(=O)O)c(Cl)c1 | -19.9% [at 11.4 µM] (inactive) | – |
| Cc1cc(Cl)ccc1OCC(=O)Nc1nc(N)nc(N)n1 | 23.6% [at 11.4 µM] (inactive) | – |
| C[C@@H](C[C@H](N)C(=O)O)C(=O)O | 0.375% [at 11.4 µM] (inactive) | – |
| O=c1[nH]c2ccccc2c2ccccc12 | -16.3% (inactive) | – |
| COC(=O)C(NC(=O)c1ccc(F)cc1)(Nc1ncc(S(=O)(=O)c2ccc([N+](=O)[O-])cc2)s1)C(F)(F)F (stereo unspecified) | – | 3.55 µM (active) |
| Nc1nc(Nc2ccccc2)nc2c1ncn2[C@@H]1O[C@@H](CO)[C@H](O)[C@H]1O | – | 0.794 µM (active) |
| CCCOc1ccc(N2C(=O)CC(S/C(N)=N/N=C(\C)c3cccs3)C2=O)cc1 (stereo unspecified) | – | 4.47 µM (active) |
| C=CCNC(=O)c1onc(CSc2ccc(F)cc2)c1C(=O)O | – | 8.91 µM (active) |

| Compound | activity, negative = inhibition | AC50 |
| --- | --- | --- |
| O=C(CCS(=O)(=O)c1cccc2nsnc12)NC1CCCCC1 | 18.2% (inactive) | – |
| O=C(CCNS(=O)(=O)c1cccs1)N1CCc2ccccc2C1 | -27.1% (inactive) | – |
| CSC1=N/C(=C\c2ccc(C)cc2)C(=O)S1 | – | 22.4 µM (active) |
| COc1c(/C=N/Nc2ccc([N+](=O)[O-])cc2[N+](=O)[O-])c(C)nn1-c1ccccc1 | – | 20 µM (active) |
| Cc1noc(C)c1-c1nc(Nc2ccncc2)c2ccccc2n1 | -10.8% [at 2.29 µM] (inactive) | – |
| O=C(O)[C@@H](O)[C@@H](O)[C@H](O)[C@H](O)CO | 0.915% [at 11.4 µM] (inactive) | – |
| CC(C)(C)C(=O)NC(=C(Cl)Cl)P(=O)(O)O | -19.5% (inactive) | – |
| COc1cccc(Nc2ncc3nc(-c4cc(F)cc(F)c4)c(=O)n(CCC#N)c3n2)c1 | – | inactive |
| COCC(=O)N1CCC2(CC1)CCN(c1ccccn1)CC2 | -6.99% (inactive) | – |
| O=C(c1ccccc1)[C@@H]1O[C@H]1c1ccc(-c2ccccc2)cc1 | – | 12.6 µM (active) |
| OCCNc1nc(SCc2ccccc2)nc2sc3c(c12)CCC3 | – | 7.94 µM (active) |
| CC(C)C(=O)Cc1ccc2ccccc2n1 | 7.52% [at 11.4 µM] (inactive) | – |
| CNc1nc(-c2cccc(NS(C)(=O)=O)c2)nc2ccccc12 | 27.5% [at 2.29 µM] (inactive) | – |
| COc1cc2c3cc1Oc1c(OC)c(OC)cc4c1[C@@H](Cc1ccc(O)c(c1)Oc1ccc(cc1)C[C@@H]3N(C)CC2)CN(C)C4 | -25.3% [at 11.4 µM] (inactive) | – |
| O=C(Nc1ccc(Nc2ccc3c(c2)C(=O)c2ccccc2C3=O)c2c1C(=O)c1ccccc1C2=O)c1ccccc1 | -2.6% [at 11.4 µM] (inactive) | – |
| O=C(CNC(=O)Cc1ccccc1)NCC(=O)OCc1ccccc1 (PhAc-Gly-Gly-OBn) | 21.8% (inactive) | – |
| FC(F)(F)c1ccccc1-c1nc(NC2CC2)c2ccccc2n1 | 12.1% [at 2.29 µM] (inactive) | – |
| CNC(=O)[C@@H]1O[C@@H](n2cnc3c(NCc4ccc(N)cc4)ncnc32)[C@@H](O)[C@H]1O | 6.6% (inactive) | – |
| O=[N+]([O-])c1ccc2ncccc2c1CCc1c([N+](=O)[O-])ccc2ncccc12 | 13% [at 11.4 µM] (inactive) | – |

| Compound | activity, negative = inhibition | AC50 |
| --- | --- | --- |
| Cc1cnc(CNc2ccnc(-c3cccc(NS(C)(=O)=O)c3)n2)cn1 | 16.8% [at 2.29 µM] (inactive) | – |
| C=CC[C@@H]1C=C[C@H](O/N=C2\c3cc(OC)ccc3O[C@H](c3cccc(OC)c3)[C@H]2O)[C@H](CO)O1 | – | 0.398 µM (active) |
| CN(c1ccc(C(=O)NCc2ccccn2)cc1)S(C)(=O)=O | 4.78% (inactive) | – |
| S=C(Nc1ccccc1)Nc1ccc(OCc2ccccc2)cc1 | -35.1% (inactive) | – |
| CCCCc1n[nH]c2c1/C(=N/O)CC(c1ccccc1)C2 (stereo unspecified) | – | 2 µM (active) |
| C[C@@H](c1ccccc1)N1C(=O)[C@H]2[C@H]3[C@H](O)[C@H](O)C/C(=N/OCc4ccccc4)[C@@H]3CC[C@@H]2C1=O | -23.4% [at 11.4 µM] (inactive) | – |
| O=C(/C=C/c1cccc(Cl)c1)Nc1ccncc1 | – | 0.0447 µM (active) |
| O=C(COC(=O)c1cccnc1Nc1cccc(C(F)(F)F)c1)NCc1ccc2c(c1)OCO2 | – | 3.55 µM (active) |
| COC(=O)[C@@H]1[C@@H]2C[C@H]3c4[nH]c5ccccc5c4CCN3C[C@@H]2CC[C@@H]1OS(=O)(=O)O | 7.13% [at 11.4 µM] (inactive) | – |
| CC(=O)c1ccc(OC(=O)C2c3ccccc3Oc3ccccc32)cc1 | – | 28.2 µM (active) |
| CN(C)c1ccc(-c2cncnc2N(C)Cc2ccco2)cc1 | -17.3% [at 2.29 µM] (inactive) | – |
| COc1cccc(Cn2c(=O)c(-c3cccs3)nc3cnc(OC)nc32)c1 | – | 3.16 µM (active) |
| Cn1c(=O)c2[nH]c(CSCc3ccccc3)nc2n(C)c1=O | -13.3% [at 11.4 µM] (inactive) | – |
| CC1(C)CC(O)CC(C)(C)N1CC(O)COCCOc1ccc(Br)cc1 (stereo unspecified) | 14.8% (inactive) | – |
| N=C(N)SCCSC(=N)N | -1.93% [at 11.4 µM] (inactive) | – |
| CCOC(=O)c1sc2nc3c(cc2c1N)COC(C(C)C)C3 (stereo unspecified) | -14.7% (inactive) | – |
| CN1CCN(c2ncc3nc(-c4cccs4)c(=O)n(-c4ccccc4)c3n2)CC1 | -2.31% (inactive) | – |
| COc1ccc(CCNc2nc(-c3cccnc3)cs2)cc1OC | – | 2.51 µM (active) |
